# Data from the supplement of paper PMC8728848.
# This is one part of a sample in which the strongest signals are shown more often than they occur.
# B1: rPitB (Streptococcus pneumoniae), A0A0I7U739 (protein)
# chain: MSEIEIINAKKIYHDVPVIENLNITIPKGSLFTLLGASGCGKTTLLRMIAGFNSIKDGEFYFDDTKINNMEPSKRNIGLVFQNYAIFPHLTVRDNVAFGLMQKKVPKEELIQQTNKYLELMQIAQYAD
# Legend:
# Test in all cases: glycan array binding signal (z-score within array); higher = stronger binding
# Conditions in all cases: glycan notation: IUPAC condensed, linker removed
# [1] = target: Fuc(a1-2)Gal(b1-3)GalNAc(a1-3)[Fuc(a1-2)]Gal(b1-4)GlcNAc
# Procedure, shortened: (§1)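 The Consortium for Functional Glycomics database supplied 3228 glycan arrays, of which those lacking an available protein sequence were dropped. The binding signal, a within-array Z-score, was averaged across arrays of the same protein sequence and across linkers. Negative scores can be read as non-binding.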
# [2] = target: Fuc(a1-2)Gal(b1-3)GalNAc(b1-4)[Neu5Ac(a2-3)]Gal(b1-4)Glc
# Procedure, shortened: as §1
# [3] = target: Fuc(a1-2)Gal(b1-3)GlcNAc(b1-3)[Gal(b1-4)GlcNAc(b1-6)]Gal(b1-4)Glc
# Procedure, shortened: as §1
# [4] = target: Fuc(a1-2)Gal(b1-3)[Fuc(a1-4)]GlcNAc(b1-3)[Fuc(a1-3)[Gal(b1-4)]GlcNAc(b1-6)]Gal(b1-4)Glc
# Procedure, shortened: as §1
# [5] = target: Fuc(a1-2)Gal(b1-4)GlcNAc(b1-2)[Fuc(a1-2)Gal(b1-4)GlcNAc(b1-4)]Man(a1-3)[Fuc(a1-2)Gal(b1-4)GlcNAc(b1-2)Man(a1-6)]Man(b1-4)GlcNAc(b1-4)GlcNAc
# Procedure, shortened: as §1
# [6] = target: Fuc(a1-2)[Gal(a1-3)]Gal(b1-3)GlcNAc
# Procedure, shortened: as §1
# [7] = target: Fuc(a1-2)[Gal(a1-3)]Gal(b1-4)Glc
# Procedure, shortened: as §1
# [8] = target: Fuc(a1-2)[Gal(a1-4)]Gal(b1-4)GlcNAc
# Procedure, shortened: as §1
# [9] = target: Fuc(a1-2)[GalNAc(a1-3)]Gal(b1-4)Glc
# Procedure, shortened: as §1
# [10] = target: Fuc(a1-2)[GalNAc(a1-3)]Gal(b1-4)GlcNAc
# Procedure, shortened: as §1
# [11] = target: Fuc(a1-2)[GalNAc(a1-3)]Gal(b1-4)GlcNAc(b1-2)Man(a1-3)[Fuc(a1-2)[GalNAc(a1-3)]Gal(b1-4)GlcNAc(b1-2)Man(a1-6)]Man(b1-4)GlcNAc(b1-4)GlcNAc
# Procedure, shortened: as §1
# [12] = target: Fuc(a1-3)[Gal(b1-4)]GlcNAc(b1-4)Gal(b1-4)[Fuc(a1-3)]GlcNAc(b1-4)Gal(b1-4)[Fuc(a1-3)]GlcNAc
# Procedure, shortened: as §1
# Fuc(a1-4)GlcNAc = target: Fuc(a1-4)GlcNAc
# Procedure, shortened: as §1
# Gal(a1-3)Gal(b1-4)Glc = target: Gal(a1-3)Gal(b1-4)Glc
# Procedure, shortened: as §1
# [13] = target: Gal(a1-4)Gal(b1-4)GlcNAc(b1-2)Man(a1-3)[Gal(a1-4)Gal(b1-4)GlcNAc(b1-2)Man(a1-6)]Man(b1-4)GlcNAc(b1-4)GlcNAc
# Procedure, shortened: as §1
# Gal(b1-3)GlcNAc = target: Gal(b1-3)GlcNAc
# Procedure, shortened: as §1
# [14] = target: Gal(b1-3)GlcNAc(b1-2)Man(a1-3)[Gal(b1-3)GlcNAc(b1-2)Man(a1-6)]Man(b1-4)GlcNAc(b1-4)GlcNAc
# Procedure, shortened: as §1
# [15] = target: Gal(b1-3)GlcNAc(b1-2)Man(a1-3)[Gal(b1-3)GlcNAc(b1-2)Man(a1-6)]Man(b1-4)GlcNAc(b1-4)[Fuc(a1-6)]GlcNAc
# Procedure, shortened: as §1
# [16] = target: Gal(b1-3)[Fuc(a1-4)]GlcNAc(b1-2)Man(a1-3)[Gal(b1-3)[Fuc(a1-4)]GlcNAc(b1-2)Man(a1-6)]Man(b1-4)GlcNAc(b1-4)GlcNAc
# Procedure, shortened: as §1
# [17] = target: Gal(b1-3)[Fuc(a1-4)]GlcNAc(b1-2)Man(a1-3)[Gal(b1-3)[Fuc(a1-4)]GlcNAc(b1-2)Man(a1-6)]Man(b1-4)GlcNAc(b1-4)[Fuc(a1-6)]GlcNAc
# Procedure, shortened: as §1
# [18] = target: Gal(b1-3)[Neu5Ac(a2-6)]GalNAc
# Procedure, shortened: as §1
# [19] = target: Gal(b1-3)[Neu5Ac(a2-6)]GlcNAc(b1-6)Gal(b1-4)Glc
# Procedure, shortened: as §1
# [20] = target: Gal(b1-4)GlcNAc(b1-2)Man(a1-3)[Gal(b1-4)GlcNAc(b1-2)Man(a1-6)]Man(b1-4)GlcNAc(b1-4)[Fuc(a1-6)]GlcNAc
# Procedure, shortened: as §1
# [21] = target: Gal(b1-4)GlcNAc(b1-2)Man(a1-3)[GlcNAc(b1-2)Man(a1-6)]Man(b1-4)GlcNAc(b1-4)GlcNAc
# Procedure, shortened: as §1
# [22] = target: Gal(b1-4)GlcNAc(b1-6)Gal(b1-4)GlcNAc
# Procedure, shortened: as §1
# [23] = target: Gal3S(b1-3)[Fuc(a1-4)]GlcNAc
# Procedure, shortened: as §1
# Gal3S(b1-4)Glc6S = target: Gal3S(b1-4)Glc6S
# Procedure, shortened: as §1
# Gal3S(b1-4)GlcNAc6S = target: Gal3S(b1-4)GlcNAc6S
# Procedure, shortened: as §1
# Gal3S6S(b1-4)GlcNAc6S = target: Gal3S6S(b1-4)GlcNAc6S
# Procedure, shortened: as §1
# Gal6S(b1-3)GlcNAc6S = target: Gal6S(b1-3)GlcNAc6S
# Procedure, shortened: as §1
# Gal6S(b1-4)GlcNAc6S = target: Gal6S(b1-4)GlcNAc6S
# Procedure, shortened: as §1
# GalNAc(b1-6)GalNAc = target: GalNAc(b1-6)GalNAc
# Procedure, shortened: as §1
# Glc(b1-6)Glc = target: Glc(b1-6)Glc
# Procedure, shortened: as §1
# GlcA(b1-3)GlcNAc = target: GlcA(b1-3)GlcNAc
# Procedure, shortened: as §1
# [24] = target: GlcNAc(a1-4)Gal(b1-4)GlcNAc(b1-3)Gal(b1-4)[Fuc(a1-3)]GlcNAc(b1-3)Gal(b1-4)[Fuc(a1-3)]GlcNAc
# Procedure, shortened: as §1
# [25] = target: GlcNAc(b1-2)Man(a1-3)[GlcNAc(b1-4)][GlcNAc(b1-2)Man(a1-6)]Man(b1-4)GlcNAc(b1-4)GlcNAc
# Procedure, shortened: as §1
# [26] = target: GlcNAc(b1-2)[GlcNAc(b1-4)]Man(a1-3)[GlcNAc(b1-4)][GlcNAc(b1-2)Man(a1-6)]Man(b1-4)GlcNAc(b1-4)GlcNAc
# Procedure, shortened: as §1
# [27] = target: Neu5Ac(a2-3)Gal(b1-3)GalNAc(b1-3)Gal(a1-4)Gal(b1-4)Glc
# Procedure, shortened: as §1
# [28] = target: Neu5Ac(a2-3)Gal(b1-3)GlcNAc(b1-3)Gal(b1-3)GlcNAc
# Procedure, shortened: as §1
# [29] = target: Neu5Ac(a2-3)Gal(b1-3)[Fuc(a1-4)]GlcNAc(b1-3)Gal(b1-3)[Fuc(a1-4)]GlcNAc
# Procedure, shortened: as §1
# [30] = target: Neu5Ac(a2-3)Gal(b1-4)GlcNAc(b1-3)Gal(b1-3)GlcNAc
# Procedure, shortened: as §1
# [31] = target: Neu5Ac(a2-3)Gal(b1-4)GlcNAc(b1-6)[Neu5Ac(a2-3)Gal(b1-3)]GalNAc
# Procedure, shortened: as §1
# [32] = target: Neu5Ac(a2-3)Gal(b1-4)[Fuc(a1-3)]GlcNAc(b1-3)GalNAc
# Procedure, shortened: as §1
# [33] = target: Neu5Ac(a2-3)Gal(b1-4)[Fuc(a1-3)]GlcNAc(b1-6)[Gal(b1-3)]GalNAc
# Procedure, shortened: as §1
# [34] = target: Neu5Ac(a2-3)[GalNAc(b1-4)]Gal(b1-4)GlcNAc(b1-3)GalNAc
# Procedure, shortened: as §1
# [35] = target: Neu5Ac(a2-6)Gal(b1-4)GlcNAc(b1-2)Man(a1-3)[GlcNAc(b1-2)Man(b1-4)GlcNAc(b1-2)Man(a1-6)]Man(b1-4)GlcNAc(b1-4)GlcNAc
# Procedure, shortened: as §1
# [36] = target: Neu5Ac(a2-6)Gal(b1-4)GlcNAc(b1-2)Man(a1-3)[Man(a1-6)]Man(b1-4)GlcNAc(b1-4)GlcNAc
# Procedure, shortened: as §1
# [37] = target: Neu5Ac(a2-6)Gal(b1-4)GlcNAc(b1-3)Gal(b1-4)GlcNAc(b1-3)Gal(b1-4)GlcNAc
# Procedure, shortened: as §1
# [38] = target: Neu5Ac(a2-6)Gal(b1-4)GlcNAc(b1-3)Gal(b1-4)[Fuc(a1-3)]GlcNAc(b1-3)Gal(b1-4)[Fuc(a1-3)]GlcNAc
# Procedure, shortened: as §1
# [39] = target: Neu5Ac(a2-8)Neu5Ac(a2-3)[Gal(b1-3)GalNAc(b1-4)]Gal(b1-4)Glc
# Procedure, shortened: as §1
binder,measurement,setting,value
B1,glycan array binding signal (z-score),[1],-0.708
same,glycan array binding signal (z-score),[2],-0.128
same,glycan array binding signal (z-score),[3],-0.397
same,glycan array binding signal (z-score),[4],0.227
same,glycan array binding signal (z-score),[5],0.316
same,glycan array binding signal (z-score),[6],-0.113
same,glycan array binding signal (z-score),[7],1.11
same,glycan array binding signal (z-score),[8],-0.108
same,glycan array binding signal (z-score),[9],-0.271
same,glycan array binding signal (z-score),[10],-0.509
same,glycan array binding signal (z-score),[11],0.481
same,glycan array binding signal (z-score),[12],3.03
same,glycan array binding signal (z-score),Fuc(a1-4)GlcNAc,-0.579
same,glycan array binding signal (z-score),Gal(a1-3)Gal(b1-4)Glc,-0.617
same,glycan array binding signal (z-score),[13],1.43
same,glycan array binding signal (z-score),Gal(b1-3)GlcNAc,-0.704
same,glycan array binding signal (z-score),[14],0.944
same,glycan array binding signal (z-score),[15],0.638
same,glycan array binding signal (z-score),[16],3.68
same,glycan array binding signal (z-score),[17],2.09
same,glycan array binding signal (z-score),[18],0.092
same,glycan array binding signal (z-score),[19],-0.142
same,glycan array binding signal (z-score),[20],0.8
same,glycan array binding signal (z-score),[21],-0.568
same,glycan array binding signal (z-score),[22],-0.596
same,glycan array binding signal (z-score),[23],-0.575
same,glycan array binding signal (z-score),Gal3S(b1-4)Glc6S,0.112
same,glycan array binding signal (z-score),Gal3S(b1-4)GlcNAc6S,0.471
same,glycan array binding signal (z-score),Gal3S6S(b1-4)GlcNAc6S,-0.233
same,glycan array binding signal (z-score),Gal6S(b1-3)GlcNAc6S,0.052
same,glycan array binding signal (z-score),Gal6S(b1-4)GlcNAc6S,0.24
same,glycan array binding signal (z-score),GalNAc(b1-6)GalNAc,-0.608
same,glycan array binding signal (z-score),Glc(b1-6)Glc,-0.176
same,glycan array binding signal (z-score),GlcA(b1-3)GlcNAc,5.72
same,glycan array binding signal (z-score),[24],3.89
same,glycan array binding signal (z-score),[25],-0.914
same,glycan array binding signal (z-score),[26],-1.01
same,glycan array binding signal (z-score),[27],-0.604
same,glycan array binding signal (z-score),[28],-0.301
same,glycan array binding signal (z-score),[29],2.33
same,glycan array binding signal (z-score),[30],-0.394
same,glycan array binding signal (z-score),[31],0.027
same,glycan array binding signal (z-score),[32],4.13
same,glycan array binding signal (z-score),[33],2.86
same,glycan array binding signal (z-score),[34],-0.463
same,glycan array binding signal (z-score),[35],-0.255
same,glycan array binding signal (z-score),[36],0.505
same,glycan array binding signal (z-score),[37],0.323
same,glycan array binding signal (z-score),[38],0.032
same,glycan array binding signal (z-score),[39],-0.053
